Measurements reported in PubChem BioAssay.
For part of these data: Measured potencies and affinities stand elsewhere. Activity calls are given as the source filed them. Unless noted, the rule behind the calls is not given here.

Key:
[1] = antimalarial activity against Dd2 strain (AID 2302;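 active = growth inhibition above 50% at the single 2 µM test dose, taken to imply half-maximal potency below 2 µM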;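 note: 0% = DMSO untreated growth and 100% = chloroquine plus artemisinin killed control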); details: P. falciparum Dd2 in RBCs, LDH growth readout, 72 h; at 2 µM; stronger effect = higher value
[2] = HepG2 cytotoxicity, primary screen, cytotoxicity control for P. falciparum antimalarial project, cell-based, ATP luminescence (AID 2303;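 active = inhibition above 50%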;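 note: 0% = DMSO wells and 100% = digitonin-killed cells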); details: HepG2 viability, 24-48 h, at 10 µM, stronger effect = higher value
[3] = biological target: L-lactate dehydrogenase (Plasmodium falciparum (isolate CDC / Honduras)) (UniProt Q27743); experiment: PfLDH activity inhibition – cell lysate, 3D7 strain, counter-screen for P. falciparum growth inhibition project (AID 2304);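 note: 0% = vehicle and 100% = reference inhibitor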; details: P. falciparum 3D7 crude extract, LDH APAD/NBT absorbance; at 2 µM; stronger effect = higher value
Sequence of L-lactate dehydrogenase (Plasmodium falciparum (isolate CDC / Honduras)) (Q27743 whole entry, looked up): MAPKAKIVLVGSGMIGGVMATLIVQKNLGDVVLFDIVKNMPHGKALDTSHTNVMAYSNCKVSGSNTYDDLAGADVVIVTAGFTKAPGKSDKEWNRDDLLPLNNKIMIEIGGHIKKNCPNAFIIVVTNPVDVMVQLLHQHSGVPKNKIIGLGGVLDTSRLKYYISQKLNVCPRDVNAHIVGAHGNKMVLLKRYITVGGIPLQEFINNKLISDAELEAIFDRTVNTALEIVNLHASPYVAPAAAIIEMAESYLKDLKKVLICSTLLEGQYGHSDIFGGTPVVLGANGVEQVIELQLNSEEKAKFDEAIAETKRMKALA

[4] = inhibition of 3D7 malaria parasite growth – strain 3D7 (AID 2306);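 note: 0% = DMSO wells and 100% = chloroquine plus artemisinin control wells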; details: P. falciparum 3D7 erythrocytic growth, LDH absorbance, 72 h; at 2 µM; stronger effect = higher value
[5] = biological target: Calcium-dependent protein kinase 1 (Plasmodium falciparum (isolate 3D7)) (UniProt P62344); experiment: PfCDPK1 kinase inhibitors, biochemical, TCAMS library (AID 1159585; cut-off not given, nearly all actives have IC50 up to about 0.98 µM;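 note: inhibitors leave more ATP so luminescence rises with inhibition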); details: recombinant PfCDPK1, Kinase-Glo ATP depletion luminescence
Sequence of Calcium-dependent protein kinase 1 (Plasmodium falciparum (isolate 3D7)) (P62344 whole entry, looked up): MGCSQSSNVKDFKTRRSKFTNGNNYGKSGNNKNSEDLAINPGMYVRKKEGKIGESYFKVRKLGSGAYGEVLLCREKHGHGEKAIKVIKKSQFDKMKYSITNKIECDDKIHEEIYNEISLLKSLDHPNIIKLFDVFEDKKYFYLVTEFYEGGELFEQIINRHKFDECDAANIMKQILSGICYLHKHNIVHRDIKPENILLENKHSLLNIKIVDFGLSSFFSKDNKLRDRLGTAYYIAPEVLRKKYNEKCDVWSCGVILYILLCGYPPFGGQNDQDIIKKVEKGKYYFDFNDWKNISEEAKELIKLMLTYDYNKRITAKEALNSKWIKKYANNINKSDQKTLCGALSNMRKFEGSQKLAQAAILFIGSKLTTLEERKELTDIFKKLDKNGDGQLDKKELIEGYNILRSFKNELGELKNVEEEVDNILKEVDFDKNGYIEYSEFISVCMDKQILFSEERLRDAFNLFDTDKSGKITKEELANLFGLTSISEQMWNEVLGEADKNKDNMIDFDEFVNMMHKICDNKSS

[6] = biological target: Plasmodium falciparum protein kinase 6 (PK6, PF3D7_1337100) (UniProt Q8IDW1); experiment: PfPK6 kinase inhibitors, biochemical, TCAMS library (AID 1159586); details: recombinant PfPK6, Kinase-Glo ATP depletion luminescence
Sequence of Plasmodium falciparum protein kinase 6 (PK6, PF3D7_1337100) (Q8IDW1 1-305): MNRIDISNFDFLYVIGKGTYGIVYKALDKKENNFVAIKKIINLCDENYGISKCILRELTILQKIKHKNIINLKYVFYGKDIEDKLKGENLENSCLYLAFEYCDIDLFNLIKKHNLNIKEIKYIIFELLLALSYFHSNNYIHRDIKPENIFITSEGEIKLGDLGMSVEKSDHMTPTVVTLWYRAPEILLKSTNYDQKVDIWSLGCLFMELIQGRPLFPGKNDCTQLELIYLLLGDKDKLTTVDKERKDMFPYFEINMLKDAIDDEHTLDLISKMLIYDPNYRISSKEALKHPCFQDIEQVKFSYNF

[7] = biological target: Protein kinase 7 (PK7), Plasmodium falciparum 3D7 (PF3D7_0213400) (UniProt Q7YTF7); experiment: inhibition of Plasmodium PK7 catalytic activity – biochemical, TCAMS antimalarial set, Kinase-Glo luminescence (AID 1159587); details: recombinant PfPK7, Kinase-Glo ATP depletion luminescence
Sequence of Protein kinase 7 (PK7), Plasmodium falciparum 3D7 (PF3D7_0213400) (Q7YTF7 1-343): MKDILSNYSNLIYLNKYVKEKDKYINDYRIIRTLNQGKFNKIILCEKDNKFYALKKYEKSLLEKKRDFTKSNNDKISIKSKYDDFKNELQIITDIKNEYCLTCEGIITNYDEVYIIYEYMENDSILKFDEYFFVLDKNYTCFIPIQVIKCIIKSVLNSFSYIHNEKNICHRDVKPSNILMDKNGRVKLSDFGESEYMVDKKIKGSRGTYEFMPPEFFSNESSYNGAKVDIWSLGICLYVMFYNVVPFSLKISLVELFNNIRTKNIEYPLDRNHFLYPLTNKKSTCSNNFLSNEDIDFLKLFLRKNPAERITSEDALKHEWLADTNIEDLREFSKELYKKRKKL

[8] = biological target: Calcium-dependent protein kinase 4 (Plasmodium falciparum (isolate 3D7)) (UniProt Q8IBS5); experiment: PfCDPK4 kinase inhibitors, biochemical, TCAMS library (AID 1159588; cut-off not given, nearly all actives have IC50 up to about 0.91 µM); details: recombinant PfCDPK4, Kinase-Glo ATP depletion luminescence
Sequence of Calcium-dependent protein kinase 4 (Plasmodium falciparum (isolate 3D7)) (Q8IBS5 whole entry, looked up): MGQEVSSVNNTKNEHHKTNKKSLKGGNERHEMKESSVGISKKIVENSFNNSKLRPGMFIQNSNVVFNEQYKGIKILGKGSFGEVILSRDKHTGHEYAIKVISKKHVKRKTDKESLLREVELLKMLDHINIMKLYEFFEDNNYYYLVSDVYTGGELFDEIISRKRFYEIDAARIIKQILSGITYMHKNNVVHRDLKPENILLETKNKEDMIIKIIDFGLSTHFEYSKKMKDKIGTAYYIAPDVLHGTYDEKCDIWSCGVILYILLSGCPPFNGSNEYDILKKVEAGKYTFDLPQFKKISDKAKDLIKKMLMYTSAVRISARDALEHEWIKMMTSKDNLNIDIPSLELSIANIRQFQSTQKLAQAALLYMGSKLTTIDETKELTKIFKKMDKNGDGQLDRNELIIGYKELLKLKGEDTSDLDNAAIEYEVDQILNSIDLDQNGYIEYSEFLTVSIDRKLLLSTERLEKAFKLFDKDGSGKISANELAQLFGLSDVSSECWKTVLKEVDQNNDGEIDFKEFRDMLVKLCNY

CN1CCN(c2ccnc3ccc(NC(=O)Nc4ccccc4Br)cc23)CC1
active: growth inhibition [1] 95% | growth inhibition [4] 100%
inactive: inhibition [2] 4% | inhibition [3] -3% | outcome [5] | outcome [6] | outcome [7] | outcome [8]

Nc1c2ccccc2nc2ccc(Cl)cc12
inactive: inhibition [3] 6% | outcome [5] | outcome [6] | outcome [7] | outcome [8]
active: growth inhibition [1] 100% | inhibition [2] 55% | growth inhibition [4] 101%

NC(N)=NC(=O)Nc1cc(Cl)c(Cl)c(Cl)c1
inactive: inhibition [2] -2% | inhibition [3] 6% | outcome [5] | outcome [6] | outcome [7] | outcome [8]
active: growth inhibition [1] 100% | growth inhibition [4] 101%

CCOc1ccc(OCC)c(N2CCN(CCCCNC(=O)c3ccc(NC(=O)c4ccc(Cl)cc4)cc3)CC2)c1
active: growth inhibition [4] 97%
inactive: growth inhibition [1] 40% | inhibition [2] 13% | inhibition [3] 1% | outcome [5] | outcome [6] | outcome [7] | outcome [8]

Cn1nccc1C(=O)NCCNCc1cccc(-c2cccc(-c3nc4ccc(F)cc4[nH]3)c2)c1
inactive: growth inhibition [1] 7% | inhibition [2] 38% | inhibition [3] 0% | outcome [5] | outcome [6] | outcome [7] | outcome [8]
active: growth inhibition [4] 100%

Cc1nc(NCCc2cnc[nH]2)cc(NCc2ccccc2)n1
inactive: growth inhibition [1] 5% | inhibition [2] 5% | inhibition [3] -2% | outcome [5] | outcome [6] | outcome [7] | outcome [8]
active: growth inhibition [4] 100%

COc1cc(C(=O)NC2CC(C)(C)N(C)C(C)(C)C2)ccc1-c1cc2cc(Cl)c(Cl)cc2[nH]1
inactive: growth inhibition [1] 36% | inhibition [3] 1% | outcome [5] | outcome [6] | outcome [7] | outcome [8]
active: inhibition [2] 65% | growth inhibition [4] 89%

CN1CCN(Cc2ccc(-c3ccc4ncnc(Nc5ccc(OCc6ccccc6)cc5)c4c3)o2)CC1
inactive: inhibition [2] 9% | inhibition [3] 2% | outcome [5] | outcome [6] | outcome [7] | outcome [8]
active: growth inhibition [1] 90% | growth inhibition [4] 97%

COc1ccc(CC(=O)Nc2ccc(Nc3nc(C)cc(N4CCCC4)n3)cc2)cc1
active: growth inhibition [1] 65% | inhibition [2] 56% | growth inhibition [4] 101%
inactive: inhibition [3] -1% | outcome [5] | outcome [6] | outcome [7] | outcome [8]

O=C(/C=C/c1ccc(Cl)c(Cl)c1)NCCCCCN1CCC(NC(=O)Nc2ccc(Cl)c(C(F)(F)F)c2)CC1
inactive: growth inhibition [1] 19% | inhibition [3] -1% | outcome [5] | outcome [6] | outcome [7] | outcome [8]
active: inhibition [2] 76% | growth inhibition [4] 99%

CCn1ncc2c(N3CCCC3=O)cc(C(=O)N[C@@H](Cc3ccccc3)[C@H](O)CNC(C)(C)c3cccc(C(F)(F)F)c3)cc21
inactive: inhibition [2] 10% | inhibition [3] 3% | outcome [5] | outcome [6] | outcome [7] | outcome [8]
active: growth inhibition [1] 99% | growth inhibition [4] 98%

COc1cccc(NC(=O)Nc2ccc(Nc3nc(C)cc(N4CCCC4)n3)cc2)c1
active: growth inhibition [1] 100% | growth inhibition [4] 101%
inactive: inhibition [2] 28% | inhibition [3] -1% | outcome [5] | outcome [6] | outcome [7] | outcome [8]

Nc1ncc(-c2ccc(F)cc2)c2ccc(-c3cccc(F)c3)cc12
active: growth inhibition [1] 89% | growth inhibition [4] 99%
inactive: inhibition [2] 34% | inhibition [3] 3% | outcome [5] | outcome [6] | outcome [7] | outcome [8]

O=[N+]([O-])c1cccc(CNC2CCN(Cc3ccc4ccccc4c3)CC2)c1
active: growth inhibition [4] 100%
inactive: growth inhibition [1] 22% | inhibition [2] 12% | inhibition [3] -3% | outcome [5] | outcome [6] | outcome [7] | outcome [8]

COc1cc(COc2c(C)nc(N)nc2N)cc(OC)c1OC
inactive: growth inhibition [1] -5% | inhibition [2] 7% | inhibition [3] -9% | outcome [5] | outcome [6] | outcome [7] | outcome [8]
active: growth inhibition [4] 100%

Oc1cccc(CNCCCN(Cc2ccccc2)c2ccccc2)c1
inactive: inhibition [2] 7% | inhibition [3] -6% | outcome [5] | outcome [6] | outcome [7] | outcome [8]
active: growth inhibition [1] 97% | growth inhibition [4] 99%

COCCNCc1ccc(-c2ccc3c(Nc4ccc(Cl)cc4F)ccnc3c2)o1
inactive: inhibition [2] 15% | inhibition [3] -2% | outcome [5] | outcome [6] | outcome [7] | outcome [8]
active: growth inhibition [1] 100% | growth inhibition [4] 100%

Cc1ccc(C(=O)N2CCc3cc4nccc(N5CCN6CCC[C@H]6C5)c4cc32)cc1
active: growth inhibition [4] 95%
inactive: growth inhibition [1] 13% | inhibition [2] 5% | inhibition [3] -5% | outcome [5] | outcome [6] | outcome [7] | outcome [8]

CC(C)(C)Oc1ccc(CC2NC3(C(=O)N(Cc4ccc(C(C)(C)C)cc4)c4ccccc43)C3C(=O)N(c4ccc(Br)cc4)C(=O)C23)cc1 (stereo not given)
inactive: inhibition [2] 24% | inhibition [3] 0% | outcome [5] | outcome [6] | outcome [7] | outcome [8]
active: growth inhibition [1] 94% | growth inhibition [4] 94%

C#C[C@H]1O[C@@H](n2cnc3c(Nc4cc(Br)cc(C(F)(F)F)c4)ncnc32)[C@H](O)[C@@H]1O
active: growth inhibition [1] 56% | growth inhibition [4] 94%
inactive: inhibition [2] 21% | inhibition [3] 4% | outcome [5] | outcome [6] | outcome [7] | outcome [8]

CCCCCCCN1CC[C@@H](CCCc2ccnc3ccc(OCCN4CCNCC4)cc23)[C@@H](CC)C1
active: growth inhibition [1] 98% | inhibition [2] 82% | growth inhibition [4] 101%
inactive: inhibition [3] -2% | outcome [5] | outcome [6] | outcome [7] | outcome [8]

Cc1ccc(Oc2ccc(NC(=O)CNc3ccccc3N3CCCC3=O)cc2)cc1
inactive: inhibition [2] 14% | inhibition [3] -5% | outcome [5] | outcome [6] | outcome [7] | outcome [8]
active: growth inhibition [1] 97% | growth inhibition [4] 98%

COc1ccc(Nc2nccc(NCCNC(=O)c3cc4ccccc4s3)n2)cc1
inactive: growth inhibition [1] 7% | inhibition [2] 6% | inhibition [3] -1% | outcome [5] | outcome [6] | outcome [7] | outcome [8]
active: growth inhibition [4] 98%

COCCCNC(=O)C1CCN(C(c2ccc(Cl)cc2)c2ccc(Cl)cc2)CC1
active: growth inhibition [1] 63% | growth inhibition [4] 91%
inactive: inhibition [2] 5% | inhibition [3] 0% | outcome [5] | outcome [6] | outcome [7] | outcome [8]

CS(=O)(=O)CCOCc1ccc(-c2ccc3ncnc(Nc4ccc(OCc5cccc(F)c5)c(Cl)c4)c3c2)o1
active: growth inhibition [4] 96%
inactive: growth inhibition [1] 43% | inhibition [2] 1% | inhibition [3] 5% | outcome [5] | outcome [6] | outcome [7] | outcome [8]

Cc1cccc(-n2nc(C)c3c2NC(=O)CC3C(=O)c2ccc(Cl)s2)c1 (stereo not given)
active: growth inhibition [1] 85% | growth inhibition [4] 92%
inactive: inhibition [2] 13% | inhibition [3] -1% | outcome [5] | outcome [6] | outcome [7] | outcome [8]

CCCN(CCC)C(C)CCC(C)Nc1c2ccc(Cl)cc2nc2ccc(OC)cc12 (stereo not given)
inactive: inhibition [2] 41% | inhibition [3] 3% | outcome [5] | outcome [6] | outcome [7] | outcome [8]
active: growth inhibition [1] 99% | growth inhibition [4] 101%

C=CC[C@@H](C(=O)OCC)[C@@H]1[C@@H](N(CC=C)C(=O)OC(C)(C)C)CCN1C(=O)OCc1ccccc1
active: growth inhibition [1] 68% | growth inhibition [4] 92%
inactive: inhibition [2] 2% | inhibition [3] 4% | outcome [5] | outcome [6] | outcome [7] | outcome [8]

O=S(=O)(Nc1cc2c(cc1O)CCN(C1CCC1)CC2)c1ccc(Oc2ccc(F)cc2)cc1
active: growth inhibition [1] 52% | growth inhibition [4] 99%
inactive: inhibition [2] 20% | inhibition [3] 0% | outcome [5] | outcome [6] | outcome [7] | outcome [8]

Cc1ccccc1C1CCN(C2CCC(NC(=O)/C=C/c3cccc(F)c3F)CC2)CC1 (stereo not given)
inactive: growth inhibition [1] 45% | inhibition [3] -3% | outcome [5] | outcome [6] | outcome [7] | outcome [8]
active: inhibition [2] 57% | growth inhibition [4] 89%
